Screens (PubChem)
Hits are enriched below; roughly 7.8% of the tested compounds scored in any of these assays.
HCV inhibitor – blocks hepatitis C virus | Huh7.5.1 HCVcc-Cre infection, luciferase reporter, 44 h | Potency, µM (series often up to 41.8 µM), inactives show at the top dose activity change, negative = inhibition, usual class: inhibitors | hit rate 3.4% among 340,000 | AID 651820; active = well fitted inhibition curve with a large enough effect; inconclusive = small, poorly fitted or top-dose-only effect, or another doubt; inactive = no such curve, though single readings can be large or run the other way; note: potency is the fitted concentration of half-maximal effect
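Cells (1,000/well) were plated 4 h before compound, then infected with HCVcc-Cre virus (~0.5 moi). After 44 h further culture, infection was read as luciferase luminescence following a 15 min substrate incubation at room temperature.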
HCMV inh – blocks human cytomegalovirus replication; hit rate 4.5% among 410,000; activity change, negative = inhibition, % at 57.5 µM; HFF cells, HCMV-luciferase reporter, 72 h; active compounds read low; in the data active = activity change below about -60%; inconclusive = no clear call, values can overlap the other calls; inactive = above about -39%
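Screen run at 2 compound doses on HFFs infected with reporter HCMV, MOI 1 PFU/cell. Luciferase activity from cell lysates at 72 h post infection gave inhibition relative to buffer-only and Salinomycin wells.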
VACV Venus inh – vaccinia inhibition (Venus reporter) | Vaccinia virus Venus reporter expression, fluorescence | Potency, µM (titrated, usually from 36.5 µM), for inactives: top-dose activity change, negative = inhibition, usual class: inhibitors | hit rate 0.46% among 330,000 | AID 720580; calls by dose curve; tested in A549 cells; note: potency is the fitted concentration of half-maximal effect; nearly all actives have a fitted effect of over 30% in size
VACV mCherry inh – inhibitors of vaccinia virus infection (mCherry reporter signal). Vaccinia virus mCherry reporter infection, fluorescence. hit rate 0.63% among 310,000. Potency, µM (doses to about 36.5 µM), for the others: at the highest dose activity change, negative = inhibition, usual class: inhibitors; calls by dose curve; tested in A549 cells; note: potency is the fitted concentration of half-maximal effect; nearly all actives have a fitted effect of over 35% in size
MARV entry inh – Marburg virus entry inhibition; Marburg virus pseudotyped entry inhibition, cell reporter; Potency, µM (top dose mostly 37.8 µM), for the others: top-dose activity change, negative = inhibition, hits mostly inhibitors; hit rate 1.8% among 300,000; calls by dose curve; tested in HEK293 cells; note: potency is the fitted concentration of half-maximal effect
LASV entry inh – Lassa virus entry inhibition; AID 540256; hit rate 1.2% among 300,000; Lassa virus pseudotype entry inhibition, cell reporter; Potency, µM (top dose mostly 37.9 µM), for the others: at the top dose activity change, negative = inhibition, most hits filed as inhibitors; calls by dose curve; tested in HEK293 cells; note: potency is the fitted concentration of half-maximal effect; nearly all actives have a fitted effect of over 50% in size
* = called active by the depositor; i = inactive; ? = inconclusive; · = no result shown; + = active, no number; ! = not confirmed by another sample; [ ] = remark or other dose. % is set by controls: 0 for no effect and ±100 for the full control effect.

SMILES | HCV inhibitor | HCMV inh | VACV Venus inh | VACV mCherry inh | MARV entry inh | LASV entry inh
Oc1ccc(N=Nc2ccc3c(c2)OCCO3)c2ncccc12 | ? | -103* | · | · | · | ·
O=c1[nH]c(NNC(=S)NCc2ccccc2)nc2c1C1(CCCCC1)Cc1ccccc1-2 | 12% | -62* | · | · | · | ·
COc1ccc(-c2cn3c(n2)sc2cc(C(=O)NCCc4ccc(OC)cc4OC)ccc23)cc1 | · | · | -7% | -6% | · | 5%[46.1 µM]
Cc1cc(O)c(C(=O)/C=C/c2ccc(C(C)C)cc2)c(=O)o1 | -5% | 34 | · | · | · | ·
CCCNC(=O)/C=C/c1ccc(S(=O)(=O)Nc2ccccc2OC)cc1 | ? | -37 | -11% | i | ? | 5µM*
CCOc1ccc(S(=O)(=O)N2CCC(C(=O)N3CCN(c4ccccc4F)CC3)CC2)cc1C | ? | 9 | ? | ? | ? | 7.1µM*
COc1cccc(-c2c(NC(=O)c3ccco3)oc3ccc(Cl)cc3c2=O)c1 | 7% | -29 | -15% | -28% | 1%[46.1 µM] | 13%[46.1 µM]
CC(C)Cc1nc(SCC(=O)N2CCOCC2)c2c(=O)n(C)c(=O)n(C)c2n1 | -13% | 8 | · | · | · | ·
O=C(COc1ccccc1[N+](=O)[O-])Nc1cccc(S(=O)(=O)N2CCCC2)c1 | ? | ? | -20% | -7% | ? | ?
CCOc1ccc(CN(C)CC(O)COC(c2ccc(OC)cc2)c2ccc(OC)cc2)cc1 (stereo not given) | 11µM* | -7 | -21% | -29% | ? | ?
CC(=O)c1cc(C(=O)c2ccccc2)sc1Nc1ccccc1 | 13µM* | 44 | ? | -34% | 0% | 3%
CC1CCCN(CCCNC(=O)c2cc3c(Cl)nc4ccccc4c3s2)C1 (stereo not given) | 13µM* | -91*! | ? | -4%[7.34 µM] | 2.8µM* | ?
C[C@H]1O[C@@H](n2cc(F)c(=O)[nH]c2=O)[C@H](O)[C@H]1O | · | · | · | · | 4% | -29%
COc1ccc(C(CC(=O)c2ccccc2)S(=O)(=O)c2ccc(C)cc2)cc1 (stereo not given) | ? | -105* | · | · | 1% | -3%
Cn1c2ccccc2c2cc([N+](=O)[O-])ccc21 | ? | -19 | 5% | -5% | -6% | -2%
CC(C)(C)c1cc(C(=O)N/N=C/c2cc3c(cc2Br)OCO3)n[nH]1 | 11µM* | 7 | · | · | · | ·
c1ccc(CNCCCNCCCCNCCCNCc2ccccc2)cc1 | ? | -97* | 13µM* | 13µM* | ? | ?
Cn1c(=N)n(CC(O)c2cccc3ccccc23)c2ccccc21 (stereo not given) | 11µM* | 34 | -6% | · | ? | ?
Cc1noc(-c2ccc(-c3noc(-c4ccc(Cl)cc4)n3)cc2)n1 | · | 6 | 8% | -3% | · | -11%[46.1 µM]
CC(=O)Nc1cccc(NS(=O)(=O)Cc2ccc(Cl)cc2)c1 | -2% | -66* | -8% | -22% | 1% | -21%
CCCCCCNC(=O)O[C@H]1Cn2c(=O)n(CCCCCC)c(=O)n2[C@@H]2CN(S(=O)(=O)c3ccc(C)cc3)C[C@]12O | · | -103* | 16µM* | ? | · | ·
COC(=O)c1ccc(NC(=O)c2nn(C)c3c2COc2ccccc2-3)cc1 | · | -71* | 8% | 18% | ? | ?
CCc1c(C)nc2ncnn2c1N1CCC(C(=O)N2CCN(c3ccccc3)CC2)CC1 | · | · | · | · | -2% | ·
Cc1ccnc2ccc([N+](=O)[O-])cc12 | · | · | -6% | -14% | · | ·
CCCCN1C(=O)Cc2c1nc(N)c1c(N)nc(N(CCC)CCC)c(C#N)c21 | 4µM* | -22 | -6% | -6% | 15% | -1%
SMILES | HCV inhibitor | HCMV inh | VACV Venus inh | VACV mCherry inh | MARV entry inh | LASV entry inh
O=C(NC1=C(Nc2ccc(Cl)cc2)C(=O)c2ccccc2C1=O)c1ccccc1 | ? | -65* | ? | 28µM* | ? | ?
CCc1nn2c(=O)cc(COC(=O)CNC(=O)COc3ccc(C)cc3)nc2s1 | · | 2 | -11% | 1% | · | ?
CSc1ccc(CN(C)CC(=O)NCc2ccccc2)cc1 | -11% | -63* | -15% | -4% | -1%[46.1 µM] | ?
CCOC(=O)CSc1nc2cc3c(cc2c(=O)n1CCCCCC(=O)NCc1ccc(OC)cc1)OCO3 | · | 29 | -18% | -20% | · | 4%[46.1 µM]
O=C(CCl)Nc1ccccc1C(=O)c1ccccc1 | ? | -39 | · | · | · | ·
O=C(OCc1cc(=O)n2nc(C3CCCCC3)sc2n1)c1ccccc1Cl | · | 5 | 13% | 10% | · | 5%[46.1 µM]
COc1ccc(NC(=O)NCc2cccn2Cc2ccc(F)cc2)cc1OC | · | -17 | ? | ? | -4%[46.1 µM] | -3%[46.1 µM]
COc1ccc(C2=NOC(Cn3nc(-c4ccccc4)cc3C(=O)NCc3cccs3)C2)cc1 (stereo not given) | ? | 47 | -17% | -13% | · | ·
CCOC(=O)N1CCN(Cc2nc3cc(NC(=O)CC)ccc3n2C(C)C)CC1 | · | -9 | -21%[7.34 µM] | -26%[7.34 µM] | -30%[46.1 µM] | -24%[46.1 µM]
COC(=O)c1c(NC(=O)c2ccc([N+](=O)[O-])o2)sc2c1CCN(C(C)C)C2 | 2.8µM* | ? | 14µM* | ? | ? | ?
CC(=O)Nc1cccc(NC(=O)c2cc(-c3cccnc3)nc3ccc(Cl)cc23)c1 | ? | 2 | -6% | -10% | ? | ?
O=C(N/N=C/c1ccco1)c1cc(-c2ccccc2)nc2ccccc12 | 4% | -39 | -20% | ? | -12%[46.1 µM] | -15%[46.1 µM]
CCOc1ccc(-c2c(C(=O)N/N=C/c3cccc(Br)c3)nnn2-c2nonc2N)cc1 | 34% | -63* | · | · | · | ·
C=CC[C@@H]1C=C[C@H](ON=C2c3cc(OC)ccc3O[C@H](c3cccc(OC)c3)[C@@H]2O)[C@H](CO)O1 | · | · | · | · | -5%[14.2 µM] | ·
Cc1cccc(CSc2nc3sc(C)c(C)c3c(=O)n2Cc2ccco2)c1 | -6% | -8 | · | · | 15% | 4%
Cc1ccc(C#N)c(SCc2ccccc2[N+](=O)[O-])n1 | -13% | ? | -19% | -2% | 1% | -3%
c1ccc(CCSc2ncnc3nc[nH]c23)cc1 | 13µM* | ? | -25% | 0% | ? | -26%
CC(C)Cn1c(N)c(C(=O)COC(=O)c2ccccc2Cl)c(=O)n(C)c1=O | ? | -17 | -18% | 0% | · | ·
Cc1ccc(-c2cn3c(n2)sc2cc(C(=O)NCCCN4CCCCC4)ccc23)cc1 | · | · | 8.9µM* | 11µM* | · | 8%[46.1 µM]
CC(=O)c1ccc(NS(=O)(=O)Cc2ccc(Cl)cc2)cc1 | -8% | 70 | · | · | 4% | 6%
CCC(=O)Nc1ccccc1C(=O)NC1CCCCC1 | 6% | -110* | -1% | i | 3% | -2%
Cc1ccc(S(=O)(=O)N(C)C)cc1NC(=O)C(C)N(C)Cc1sccc1C (stereo not given) | 7.1µM* | -61* | ? | ? | ? | ·
CCN(CC)C(=O)[C@H]1C[C@H](CC(=O)NCCCN(C)C)C(=O)N2CCc3c([nH]c4ccc(Cl)cc34)[C@]12C | ? | -26 | ? | i | · | ·
COc1cc(C(=O)OCc2cc(=O)oc3c(C)c(C)ccc23)ccc1OC(F)F | -2% | -65* | -8% | -9% | 0%[46.1 µM] | ?
Oc1c(C(Nc2cccc(C(F)(F)F)c2)c2cccnc2)ccc2cccnc12 (stereo not given) | 11µM* | -33 | -24% | -22% | ? | ?
